Compound activity deposited in PubChem BioAssay by National Center for Advancing Translational Sciences (NCATS).
SW480 rereplic = DNA re-replication induction in SW480 cells; 340,000 tested, 1.8% active; AID 624297; SW480 DNA re-replication, Hoechst DNA content imaging, 48 h; Potency, µM (titrated, usually from 46.1 µM), without a hit: at the highest dose re-replication activation, usual class: activators; also: potency is read from the fitted curve at half-maximal effect; % of control where 0% means no effect; nearly all actives have a fitted effect of over 55% in size
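Quantitative HTS format with DMSO vehicle controls; 48 hr drug incubation at 37 C, then 40 min Hoechst staining and scanning imager measurement at 405 nm excitation.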
BCR signal inh = chronic active BCR signaling inhibition | ABC-DLBCL IkBa-CBG/CBR reporter, luminescence ratio, 4 h | Potency, µM (doses to about 46.1 µM), for the others: top-dose activity change, negative = inhibition, most hits filed as inhibitors | 340,000 tested, 0.05% active | AID 493014; active = well fitted inhibition curve with a large enough effect in the signal ratio, with a control signal flat, not every such curve was filed as active; inconclusive = small, poorly fitted or top-dose-only effect, or effect the other way, or a change in a side signal; the % refers to the signal ratio;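 also: potency is read from the fitted curve at half-maximal effect; plate controls were basal doxycycline-induced cells for no effect and cells given 10 µM MG132 for full effect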
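Doxycycline induced both beetle luciferases in TMD8 lymphoma cells; IKK-driven degradation limits the IkappaBalpha-fused green signal, while red luminescence normalises for cell number and nonspecific effects. Compounds tested up to 46 uM, 4 hrs.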
TDP1 cell noCPT = qHTS for Inhibitors of human tyrosyl-DNA phosphodiesterase 1 (TDP1): qHTS in cells in absence of CPT; DT40 Tdp1-/- hTDP1 cells, no CPT, ATP luminescence, 48 h; Potency, µM (series often up to 46.2 µM), for inactives: at the highest dose activity change, negative = growth inhibition, actives largely listed as inhibitors; 420,000 tested, 15% active; also: potency is read from the fitted curve at half-maximal effect; % is scaled to controls: 0 for no effect and ±100 for the full control effect; nearly all actives have a fitted effect of over 55% in size
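No-CPT arm: Tdp1-/-;hTDP1 DT40 cells (400/well) plus compounds, incubated ≥48 hr at 37 °C. Readout CellTiter-Glo luminescence.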
DT40 TDP1 CPT = growth inhibition of DT40 Tdp1-/-;hTDP1 cells with camptothecin (screen for TDP1 inhibitors); chicken DT40 Tdp1-/-;hTDP1 cells + 20 nM CPT, ATP luminescence, 48 h; Potency, µM (doses to about 46.2 µM), inactives show at the top dose activity change, negative = growth inhibition, actives largely listed as inhibitors; 420,000 tested, 12% active; also: potency is read from the fitted curve at half-maximal effect; % is scaled to controls: 0 for no effect and ±100 for the full control effect; nearly all actives have a fitted effect of over 55% in size
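Cell growth measured by CellTiter-Glo luminescence after a minimum 48 h, 37 C compound exposure with 20 nM CPT in Tdp1-knockout DT40 cells stably expressing hTDP1, seeded 400/well; qHTS titration format.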
MCF10A rereplic = inducers of DNA re-replication in MCF 10A breast cells. Potency, µM (highest dose often 46.1 µM), for inactives: at the highest dose activity, positive = re-replication, usual class: activators. 350,000 tested, 2.9% active. AID 624296. MCF 10A DNA re-replication, Hoechst nuclear intensity, 48 h; also: potency is read from the fitted curve at half-maximal effect; % of control where 0% means no effect; nearly all actives have a fitted effect of over 50% in size
IL-1B inflam inh = blocks inflammasome-driven IL-1 beta release; THP-1 LPS/ATP IL-1B secretion, AlphaLISA, 16 h; stronger effect = lower value; 360,000 tested, 4.7% active; activity change, % at 57.5 µM; in the data active = activity change below about -50%; inconclusive = mostly about -30% to -49%; also: % is scaled to controls: 0 for no effect and ±100 for the full control effect
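THP-1 cells pretreated 1 hr with compounds (up to 57.5 uM final), then stimulated with LPS (250 ng/mL final) plus ATP (1.25 mM final); secreted IL-1B measured by AlphaLISA after 16 hr, decreased signal indicating inhibition.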
Numbers without * were called inactive; i = inactive; ? = inconclusive; · = not tested or not shown; ! = a repeat was not active. Hits are enriched below; roughly 19% of the tested compounds scored in any of these assays. Unless noted, calls follow the shape of the dose curve; as a rule, active = well fitted curve in the direction sought with a large enough effect; inconclusive = small, poorly fitted or top-dose-only effect, or another doubt; inactive = no such curve, though single readings can be large; an effect the other way counts as inactive or inconclusive.

SMILES	SW480 rereplic	BCR signal inh	TDP1 cell noCPT	DT40 TDP1 CPT	MCF10A rereplic	IL-1B inflam inh
COC(=O)c1ccc(=O)c2nc3/c(=C/O)c(O)cc(=O)c3[nH]c12	-3.8%	?	?	20.6µM*	-35.5%	-5.8
COc1ccc(-c2coc3c(C(=O)NCc4cccs4)cccc23)c(C)c1	·	·	18.4µM*	23.1µM*	·	-52.6*
O=c1c(-c2ccc(Cl)cc2)nc2cnc(N3CCOCC3)nc2n1-c1ccccc1	·	·	-11.9%	10.7%	·	·
Cc1ccc(S(=O)(=O)N2CCOCC2)cc1C(=O)Nc1ccc(N2CCCCCC2)cc1	31.1%	?	4.61µM*	4.61µM*	?	-52.9*
COc1cc(CNc2nccn3ccnc23)cc(OC)c1	·	·	?	?	·	27.6
Cc1cccc(CN2CCc3nnc(C(C)NC(=O)C4CCOCC4)n3CC2)c1 (configuration not stated)	·	·	0.2%	14.0%	·	·
COC(=O)C1CCN(Cc2ccc3c(c2)CN(C(=O)c2cc(-c4ccc(C)o4)[nH]n2)CCO3)CC1	·	·	?	0.082µM*	·	·
CN(Cc1ccccc1)S(=O)(=O)c1nnc(NC(=O)c2cccc(Cl)c2)s1	·	·	13µM*	14.6µM*	·	·
Cc1cc(Nc2cccc(Cl)c2)nc2ccc(NC(=O)Cc3cccc(C(F)(F)F)c3)cc12	·	·	7.31µM*	9.2µM*	·	·
CCc1ccc(C(=O)OCC(=O)Nc2c(C)n(C)n(-c3ccccc3)c2=O)cc1	·	·	-2.2%	-7.0%	·	-27.7
COc1ccc(NC(=O)CC23CC4CC(C2)CC(n2nnc(C)n2)(C4)C3)cc1	-1.0%	3.6%	?	-16.0%	11.7%	43.6
COc1ccc(N2C(=O)C(Cl)=C(N3CCOCC3)C2=O)cc1	9.7%	1.7%	29.1µM*	-18.6%	-7.5%	-12.7
CC(C)n1ncc2c(C(=O)N3CCN(Cc4ccc(Br)s4)CC3)cc(C3CC3)nc21	142.6%	0.6%	23.1µM*	25.9µM*	?	?
COc1cc(CN2CCNC(=O)C2CC(=O)NC2CCCC2)cc(OC)c1 (configuration not stated)	0.1%	5.5%	-6.5%	0.6%	-0.5%	-15.1
Cc1ccccc1NC(=O)CSc1nnc(NC(=O)c2ccco2)s1	-2.3%	-0.3%	?	-9.8%	-5.8%	0.0
COc1ccc(-c2noc(-c3cccnc3NCc3ccco3)n2)cc1	·	·	?	-20.5%	·	·
CCCCC/C(=N\NC(=O)CCC(=O)NCc1ccccc1)c1ccccc1	13.8%	1.4%	?	?	?	-1.2
c1ccc(Nc2c3c(nc4ccccc24)CCC3)cc1	-31.6%	-1.8%	14.6µM*	5.17µM*	1.7%	-12.6
CCCc1nc2ccccc2c(C(=O)OCC(=O)Nc2c(C)n(C)n(-c3ccccc3)c2=O)c1CC	-1.3%	-0.3%	16.4µM*	?	-0.3%	15.0
COc1ccccc1N1CCN(/N=C/c2cccc(OC)c2OC)CC1	-8.4%	-1.7%	-14.3%	-17.2%	7.0%	-4.8
CC(C)c1ccc(NC(=O)C2CCN(S(=O)(=O)c3cccc4nonc34)CC2)cc1	·	·	-24.0%	-18.4%	·	·
CCOC(=O)C1=C(CSc2nc3c(cc2C#N)CN(C)CC3)OC(N)=C(C#N)C1c1ccc(Cl)cc1 (configuration not stated)	?	5.6%	?	?	25.9µM*	-6.0
COc1cccc(/C=C/c2nccc3ccccc23)c1OC	·	·	15.8µM*	?	·	·
CC(NC(=S)Nc1ccc(OC(F)F)c(Cl)c1)C(C)(C)C (configuration not stated)	19.5%	5.3%	?	?	23.7%	-96.4*
CCc1ccccc1NC(=O)N1CCN(Cc2nc3ccc(C)cc3o2)CC1	·	·	-13.1%	-3.8%	·	·
SMILES	SW480 rereplic	BCR signal inh	TDP1 cell noCPT	DT40 TDP1 CPT	MCF10A rereplic	IL-1B inflam inh
CN1CCN(c2nc3c(c(=O)[nH]c(=O)n3C)n2Cc2ccccc2)CC1	-2.8%	1.2%	-17.7%	8.1%	-0.8%	19.9
CN1C(=O)C(C)(C)c2cc(S(=O)(=O)N3CCN(c4ccccc4F)CC3)ccc21	?	-9.6%	23.1µM*	?	-2.2%	15.4
CSc1nc(SCCN(C)C)c2c3c(sc2n1)COC(C)(C)C3	-41.5%	?	18.4µM*	?	8.7%	-60.9*
CCNc1ncc2nc(-c3ccc(F)cc3)c(=O)n(-c3ccccc3)c2n1	·	·	-0.6%	4.1%	·	·
COc1ccccc1OCC(O)CNCc1ccc2c(c1)OCO2 (configuration not stated)	-14.9%	0.8%	?	2.0%	1.4%	7.6
COc1ccc(N(CC(=O)N2CCN(c3ccccc3)CC2)S(=O)(=O)c2c(C)nn(C)c2C)cc1	·	·	?	4.0%	·	·
O=C(O)c1cccs1	·	·	-5.6%	-5.3%	·	·
Cc1cc(N2CCCC2=O)cc(C)c1S(=O)(=O)NCCOc1ccc(C(C)(C)C)cc1	16.8%	13.2%	7.31µM*	7.31µM*	?	-54.4*
CC(=O)c1ccc(N2CCN(c3ncccn3)CC2)cc1	-3.7%	6.8%	-14.0%	-2.5%	-10.1%	4.7
O=C1[C@H]2[C@@H](c3ccc(C(F)(F)F)cc3)N[C@]3(CCCN(Cc4ccc(C(F)(F)F)cc4)C3=O)[C@H]2C(=O)N1Cc1ccccc1	·	·	18.4µM*	18.4µM*	·	?
CCN(CC)c1ccc(/C=N/Nc2ccc(C)cc2)c(O)c1	-7.0%	-6.9%	11.6µM*	11.6µM*	-4.1%	-7.5
Nc1nc(N)nc(-c2cccc([N+](=O)[O-])c2)n1	·	·	?	-21.5%	·	-20.9
CC[C@H](C)[C@@H](CN[C@H](C)CNC)NCCC(c1ccccc1)c1ccccc1	-9.3%	?	3.66µM*	5.17µM*	?	0.0
O=S(=O)(c1cnc(Cl)c(Br)c1)N1CCN(c2ncccn2)CC1	-1.2%	-6.4%	18.2%	-6.2%	-0.8%	-14.9
CCCn1c2ccccc2c2cnn(CC(=O)NCc3cc(OC)ccc3OC)c(=O)c21	·	·	?	18.4µM*	·	·
CCN1/C(=C/C(=O)c2ccco2)Sc2ccccc21	?	-17.5%	-4.5%	-19.1%	?	-14.2
CCN1CCN(CCNC(=O)c2ccc(/C=C3/Sc4ccccc4N(Cc4cccc(Cl)c4)C3=O)cc2)CC1	7.3%	-9.7%	18.4µM*	18.4µM*	20.6µM*	-99.3*
